# Data from PubChem BioAssay (NCI).
# Compounds without any hit were thinned out: in the full panel of roughly 83,000, 20% have a hit.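 Step 1: grow cells in 96-well plates. Step 2: add test compound at a single concentration. Step 3: incubate 48 h. Step 4: record percent growth.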 Values without a mark were called inactive. The source made the active and inactive calls. Rule for the calls: active = growth percent below 10; inactive = the rest.
# Key:
# Assay in all cases: NCI-60 one-dose screen, 48 h (100 = growth as untreated, 0 = no growth, -100 = all killed)
# [1] = system: RPMI-8226 leukemia; conditions: 10 µM unless noted
# [2] = system: OVCAR-8 ovarian
# [3] = system: OVCAR-5 ovarian
# [4] = system: OVCAR-4 ovarian
# [5] = system: SK-OV-3 ovarian
# [6] = system: IGROV1 ovarian
# [7] = system: OVCAR-3 ovarian
# [8] = system: HS 578T breast
# [9] = system: NCI/ADR-RES ovarian
smiles,measurement,setting,value
CC(C)(C)OC(=O)N1CCC2(CC1)Oc1ccccc1[C@H]1CC(c3ccc(Br)cc3)=NN12,growth,[1],56.2%
same,growth,[2]; 10 µM unless noted,83.3%
same,growth,[3]; 10 µM unless noted,122%
same,growth,[4]; 10 µM unless noted,65%
same,growth,[5]; 10 µM unless noted,79.1%
same,growth,[6]; 10 µM unless noted,58.7%
same,growth,[7]; 10 µM unless noted,77.1%
same,growth,[8]; 10 µM unless noted,91.5%
same,growth,[9]; 10 µM unless noted,83.7%
CN1CCN(C(=O)Oc2cc3c(c4ccccc24)[C@H](CCl)CN3C(=O)c2cc3cc(OCCCN4CCC4)ccc3[nH]2)[C@@H]2CSSC[C@H]21,growth,[1],-23.6% (active)
same,growth,[2]; 10 µM unless noted,-32.4% (active)
same,growth,[3]; 10 µM unless noted,-18.1% (active)
same,growth,[4]; 10 µM unless noted,12.5%
same,growth,[5]; 10 µM unless noted,-13.2% (active)
same,growth,[7]; 10 µM unless noted,4.14% (active)
same,growth,[8]; 10 µM unless noted,-12.2% (active)
same,growth,[9]; 10 µM unless noted,-23.1% (active)
Cn1ncc2c(N)nc(Oc3ccccc3-c3ccccc3)nc21,growth,[2]; 10 µM unless noted,36.2%
same,growth,[3]; 10 µM unless noted,66.8%
same,growth,[4]; 10 µM unless noted,58.3%
same,growth,[5]; 10 µM unless noted,110%
same,growth,[6]; 10 µM unless noted,38.6%
same,growth,[7]; 10 µM unless noted,27.9%
same,growth,[8]; 10 µM unless noted,40.9%
same,growth,[9]; 10 µM unless noted,-9.01% (active)
N#Cc1c(-c2ccc(F)cc2)nc(SCc2ccc(F)cc2)nc1N1CCNCC1,growth,[1],-47.4% (active)
same,growth,[2]; 10 µM unless noted,-84% (active)
same,growth,[3]; 10 µM unless noted,0.484% (active)
same,growth,[4]; 10 µM unless noted,-8.59% (active)
same,growth,[5]; 10 µM unless noted,56.7%
same,growth,[7]; 10 µM unless noted,-35.1% (active)
same,growth,[8]; 10 µM unless noted,-0.165% (active)
same,growth,[9]; 10 µM unless noted,-39% (active)
O=C(Nc1nc2ccc([N+](=O)[O-])cc2s1)Nc1ccc(Cl)cc1Cl,growth,[1],23.5%
same,growth,[2]; 10 µM unless noted,48.4%
same,growth,[3]; 10 µM unless noted,84.6%
same,growth,[4]; 10 µM unless noted,54.6%
same,growth,[5]; 10 µM unless noted,4.05% (active)
same,growth,[6]; 10 µM unless noted,60.7%
same,growth,[7]; 10 µM unless noted,65.4%
same,growth,[8]; 10 µM unless noted,46.4%
same,growth,[9]; 10 µM unless noted,26.6%
O=C1NC(=S)/C(=C/c2cn(-c3ccccc3)nc2-c2ccccc2)S1,growth,[1],5.49% (active)
same,growth,[2]; 10 µM unless noted,31.7%
same,growth,[3]; 10 µM unless noted,47.9%
same,growth,[4]; 10 µM unless noted,25.4%
same,growth,[5]; 10 µM unless noted,35.5%
same,growth,[6]; 10 µM unless noted,29.1%
same,growth,[7]; 10 µM unless noted,36.7%
same,growth,[8]; 10 µM unless noted,8.03% (active)
same,growth,[9]; 10 µM unless noted,18.6%
CC/C(=C(\c1ccc(O)cc1)c1ccc(OCCNC)cc1)c1ccccc1,growth,[2]; 1 µM,104%
same,growth,[2]; 10 µM,97.3%
same,growth,[3]; 1 µM,97.8%
same,growth,[3]; 10 µM,106%
same,growth,[4]; 1 µM,111%
same,growth,[4]; 10 µM,88.7%
same,growth,[5]; 1 µM,84.4%
same,growth,[5]; 10 µM,92.7%
same,growth,[6]; 1 µM,101%
same,growth,[6]; 10 µM,96.9%
same,growth,[7]; 1 µM,115%
same,growth,[7]; 10 µM,85.4%
same,growth,[8]; 1 µM,94.8%
same,growth,[8]; 10 µM,80.5%
same,growth,[9]; 1 µM,103%
same,growth,[9]; 10 µM,91.1%
Nc1nnc(-c2cncc(Br)c2)c(-c2c[nH]c3ccc(Br)cc23)n1,growth,[1],38.4%
same,growth,[2]; 10 µM unless noted,60%
same,growth,[3]; 10 µM unless noted,83%
same,growth,[4]; 10 µM unless noted,42.9%
same,growth,[6]; 10 µM unless noted,52.3%
same,growth,[7]; 10 µM unless noted,69.9%
same,growth,[8]; 10 µM unless noted,55.3%
same,growth,[9]; 10 µM unless noted,23.9%
COc1c2c(cc3c1C(CCc1ccccc1)N(C)CC3)OCO2 (stereo not given),growth,[1],-15.5% (active)
same,growth,[2]; 10 µM unless noted,16.9%
same,growth,[3]; 10 µM unless noted,16.2%
same,growth,[4]; 10 µM unless noted,29.2%
same,growth,[6]; 10 µM unless noted,-4.07% (active)
same,growth,[7]; 10 µM unless noted,3.16% (active)
same,growth,[8]; 10 µM unless noted,11%
same,growth,[9]; 10 µM unless noted,1.62% (active)
Cn1cc(-c2cc3nc(-c4cn(C)c5ncc(Br)cc45)cc(N)n3n2)c2cc(F)ccc21,growth,[1],32.9%
same,growth,[2]; 10 µM unless noted,10.5%
same,growth,[3]; 10 µM unless noted,31.8%
same,growth,[4]; 10 µM unless noted,3.36% (active)
same,growth,[5]; 10 µM unless noted,75%
same,growth,[6]; 10 µM unless noted,19.8%
same,growth,[7]; 10 µM unless noted,20.3%
same,growth,[8]; 10 µM unless noted,35%
same,growth,[9]; 10 µM unless noted,10.5%
COc1ccc([C@H]2C(C(=O)c3ccc(Cl)cc3)C3(N[C@@H]2c2ccccc2)C(=O)Nc2ccccc23)cc1 (stereo not given in full),growth,[1],10.4%
same,growth,[2]; 10 µM unless noted,32.7%
same,growth,[3]; 10 µM unless noted,50.5%
same,growth,[4]; 10 µM unless noted,31.1%
same,growth,[5]; 10 µM unless noted,72.5%
same,growth,[6]; 10 µM unless noted,35.6%
same,growth,[7]; 10 µM unless noted,27.4%
same,growth,[8]; 10 µM unless noted,53.7%
same,growth,[9]; 10 µM unless noted,12.2%
O=C1CCC(N2C(=O)c3cccc(NCCOCCOCCOCCC(=O)NCCCC(=O)NC(c4ccc5c(c4)OCO5)c4cc(Cl)c5cccnc5c4O)c3C2=O)C(=O)C1 (stereo not given),growth,[1],16.1%
same,growth,[2]; 10 µM unless noted,32.7%
same,growth,[3]; 10 µM unless noted,63.8%
same,growth,[4]; 10 µM unless noted,60.2%
same,growth,[5]; 10 µM unless noted,51.1%
same,growth,[6]; 10 µM unless noted,15.8%
same,growth,[7]; 10 µM unless noted,10.9%
same,growth,[8]; 10 µM unless noted,64.6%
same,growth,[9]; 10 µM unless noted,92.4%
